NadD inh = NadD (S. aureus) enzyme inhibition; inhibition, % at 20 µM; 360,000 tested, 0.78% active; AID 602399; purified NadD enzyme, colorimetric absorbance read-out; in the data active = inhibition above about 26%
Neddylation inh = cullin neddylation inhibition; TR-FRET cullin neddylation, biochemical; AID 651699; inhibition, % at 25 µM; 360,000 tested, 0.58% active; P61081+Q13564; in the data active = inhibition above about 36%
GC-A act = GC-A (human) enzyme activation; HEK293 GC-A cells, cGMP TR-FRET, EC30 ANP; 0% at EC30 ANP, 100% saturating ANP; P16066; activation, % at 10 µM; 370,000 tested, 0.14% active; in the data active = activation above about 40%
NPR2 activator = GC-B (human) receptor activation; HEK293-GC-B cells, CNP EC30, cGMP TR-FRET; 0% at EC30 CNP, 100% saturating CNP; activation, % at 10 µM; 370,000 tested, 0.11% active; AID 1920062;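 active = activation at 10 µM reaching about 35% in either raw or pattern-adjusted values, limit read from the data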
Target sequence (P20594 whole entry, looked up): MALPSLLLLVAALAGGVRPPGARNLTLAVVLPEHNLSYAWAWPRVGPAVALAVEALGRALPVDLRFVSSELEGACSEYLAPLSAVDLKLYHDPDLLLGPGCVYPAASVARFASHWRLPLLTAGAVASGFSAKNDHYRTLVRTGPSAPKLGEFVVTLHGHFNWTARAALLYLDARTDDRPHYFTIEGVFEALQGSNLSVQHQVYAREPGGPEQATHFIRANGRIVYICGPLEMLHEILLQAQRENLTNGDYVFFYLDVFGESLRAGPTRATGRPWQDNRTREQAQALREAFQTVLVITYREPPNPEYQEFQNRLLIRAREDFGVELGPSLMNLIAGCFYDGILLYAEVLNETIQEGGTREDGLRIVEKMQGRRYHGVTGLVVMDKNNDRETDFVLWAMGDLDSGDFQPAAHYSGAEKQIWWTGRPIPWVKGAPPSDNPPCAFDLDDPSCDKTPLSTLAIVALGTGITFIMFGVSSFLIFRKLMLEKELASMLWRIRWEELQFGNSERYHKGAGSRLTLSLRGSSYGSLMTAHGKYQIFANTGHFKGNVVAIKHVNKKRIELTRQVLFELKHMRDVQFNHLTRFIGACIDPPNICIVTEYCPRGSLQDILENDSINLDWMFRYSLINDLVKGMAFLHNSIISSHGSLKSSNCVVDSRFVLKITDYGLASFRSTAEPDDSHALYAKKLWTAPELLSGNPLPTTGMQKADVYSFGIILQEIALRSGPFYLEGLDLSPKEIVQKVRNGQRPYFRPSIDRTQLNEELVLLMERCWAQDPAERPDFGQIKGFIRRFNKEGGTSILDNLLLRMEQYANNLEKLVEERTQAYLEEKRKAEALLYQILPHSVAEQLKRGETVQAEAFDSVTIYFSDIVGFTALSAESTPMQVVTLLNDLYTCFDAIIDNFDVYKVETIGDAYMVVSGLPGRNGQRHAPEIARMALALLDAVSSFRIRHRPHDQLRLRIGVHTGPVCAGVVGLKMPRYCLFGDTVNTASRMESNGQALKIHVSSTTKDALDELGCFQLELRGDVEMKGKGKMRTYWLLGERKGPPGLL
Numbers stand for hits; n = inactive; x = no result shown. This is a sample that favours compounds with a hit; in the whole collection about 1.5% have one here.

SMILES	NadD inh	Neddylation inh	GC-A act	NPR2 activator
Cc1cccc(N=C2NC(=O)/C(=C/C=C/c3ccco3)S2)c1C	72	n	n	n
COC(=O)CSc1nc2ccc(N)cc2s1	n	n	n	n
N#CCCN1CCN(C(=S)c2ccc(-c3ccc(Cl)c(Cl)c3)o2)CC1	n	n	n	61
COC(=O)C1CCN(C(=O)COC(=O)c2oc3ccc(OC)cc3c2C)CC1	n	66	n	n
C[C@@H]1CCCCO[C@H](CN(C)C(=O)CCC(F)(F)F)[C@@H](C)CN([C@H](C)CO)C(=O)c2cc(NC(=O)c3ccncc3)ccc2O1	n	n	n	n
N#CCSc1nc2ccccc2c(=O)n1CC1CCCC1	n	n	n	n
O=C(O)Cn1c(=O)c(-c2ccccc2)nc2ccccc21	n	54.9	n	n
CN(/N=C/c1ccc(O)cc1O)c1nc(-c2ccccc2)cc(-c2ccccc2)n1	33	n	n	n
Cc1cc(C(=O)N/N=C/c2cccc(OC(=O)c3cccc(Br)c3)c2)n[nH]1	n	n	n	n
O=C(Nc1cccc(-c2cn3ccccc3n2)c1)c1cnccn1	n	n	n	n
Cc1ccn2c(Nc3ccc4c(c3)OCO4)c(-c3ccc(O)cc3)nc2c1	n	x	47	n
Nc1cc(N)cc(-c2nc3ccccc3[nH]2)c1	n	41.2	n	n
COc1ccc(Cl)cc1C(=O)NC(=S)Nc1cc(-c2nc3ccccc3[nH]2)ccc1C	34	n	n	n
CC(C)CNc1nnnc2c1sc1nc(N3CCOCC3)c3c(c12)CCCC3	n	n	51	52
COC(=O)[C@]12C[C@H](CC(=O)NCc3cccs3)C(=O)N(Cc3ccc4c(c3)OCO4)C1=C[C@H](C(C)(C)C)O[C@@H]2C	x	x	n	n
COc1ccc2oc(C(=O)OC(C)C(=O)NC3(C#N)CCCCC3)c(C)c2c1 (configuration not stated)	n	x	n	n
CCOC(=O)CSc1ccc2nnc(-c3cccnc3)n2n1	n	54.6	n	n
CCOC(=O)c1cnc2c(c(C)nn2-c2ccc(C)cc2)c1Cl	n	n	60	n
CCn1cnc2c1c(=O)n(Cc1ccc(C(=O)OC)cc1)c(=O)n2Cc1ccccc1	n	n	n	35
COc1ccc(-c2noc(C3CCCN(C(=O)Nc4cc(C)cc(C)c4)C3)n2)cc1 (configuration not stated)	x	x	n	n
C=CCn1c(=N)c(C(=O)NCCCOC)cc2c(=O)n3cccc(C)c3nc21	n	n	n	n
CC(C)C[C@@H](CN1CCC[C@H]1CN1C(=O)C(=O)NC[C@@H]1Cc1ccc(O)cc1)N1C[C@H](Cc2ccc(O)cc2)N(CC2CCCCCC2)C(=O)C1=O	n	n	n	n
COc1ccc2c(c1)CNC2CS(=O)(=O)NCCc1ccccc1 (configuration not stated)	x	x	n	n
COc1ccc(Cn2c(O)c(/C=N/NC(=O)c3cccnc3)c3ccccc3c2=O)cc1	n	43	n	n
COc1ccc(-c2cnc3c(NC=O)cc(-c4cc(OC)c(OC)c(OC)c4)cn23)cc1OC	n	n	n	39
SMILES	NadD inh	Neddylation inh	GC-A act	NPR2 activator
COc1cccc(Cn2cnc3c(NS(=O)(=O)c4ccc(Cl)cc4Cl)c(C)c(C)cc32)c1	n	n	n	n
CC(NCc1ccco1)C(=O)N1CCOCC1 (configuration not stated)	x	x	n	n
CCc1ccc(S(=O)(=O)/N=C2\C=C(NS(=O)(=O)c3ccccc3)C(=O)c3ccccc32)cc1	n	n	n	n
CC(C)C[C@H]1CNC(=S)N1C[C@H]1CCCN1C[C@H](Cc1ccccc1)N1C[C@H](CC(C)C)N(CCc2ccccc2)C1=S	n	n	n	n
Cc1cc(N)c2cc(NC(=O)/C=C/c3ccccc3Cl)ccc2n1	n	42	x	x
O=C(OCC(=O)N1CCN(C(=O)c2ccco2)CC1)c1cc(-c2ccco2)nc2ccccc12	43.7	44.8	n	n
CCc1nnc(NS(=O)(=O)c2ccc(NC(=S)NC(=O)/C=C/c3ccccc3)cc2)s1	n	n	n	n
O=P(O)(O)c1cc(-c2ccccc2)oc1-c1ccccc1	n	46.0	n	n
COC(=O)[C@]12C[C@H](CC(=O)NCc3cccc(C(F)(F)F)c3)C(=O)N(CCc3ccc(OC)c(OC)c3)C1=C[C@H](C(C)C)O[C@@H]2C1CC1	x	x	n	n
CC(C)C[C@@H](CSc1ccc(Br)cc1)N1CCN(CCc2ccccc2)CCC1=O	n	n	n	n
CC(C)C[C@@H](CN1CCCC1CN1C(=S)NC[C@@H]1Cc1ccccc1)N1C[C@H](Cc2ccc(O)cc2)N(CC2CCCCC2)C1=S (some centres not stated)	n	n	n	n
COc1ccc(NC(=O)CSc2nnc(-c3n[nH]c4c3CCC4)n2N)cc1OC	x	x	n	n
COC(=O)[C@]12C[C@H](CC(=O)NCC3CCCCC3)C(=O)N(Cc3ccc(Cl)cc3Cl)C1=C[C@H](C(C)C)O[C@@H]2C1CC1	x	x	n	n
COc1ccc(C(=O)C2(C(=O)NCCO)CC(c3ccccn3)=NO2)cc1 (configuration not stated)	x	x	n	n
CCOC(=O)c1c(C)n(CCNC(C)=O)c2ccc(O)cc12	n	n	n	n
CCCN1CCN(C(c2cc3cc(OCC)ccc3[nH]c2=O)c2nnnn2C2CCCCC2)CC1 (configuration not stated)	n	45.2	n	n
C/C(=N\NC(=O)c1cccc(N/N=C(\C)c2ccccc2)c1)c1ccccc1	n	n	n	n
Cc1cc(=O)oc2cc(NC(=O)C(C)N3C(=O)C4CCCCC4C3=O)ccc12 (configuration not stated)	n	73	n	n
COc1ccc(C(=O)C2(C(=O)NCc3ccccc3)CC(c3ccccn3)=NO2)cc1 (configuration not stated)	x	x	n	n
Cc1nnc(-c2ccc(N3CCOCC3)c([N+](=O)[O-])c2)o1	n	n	x	x
Cc1nc(SCC(N)=O)[nH]c(=O)c1C	x	x	n	n
COc1ccc(Cl)c2c1[nH]c1nc(SCc3cccnc3)nnc12	n	n	n	43
Cc1nn(C)cc1NC(=O)c1cc2nc(-c3ccco3)cc(C(F)(F)F)n2n1	n	n	n	n
CCOC(=O)c1c(C)n(CCOc2ccccc2)c2ccc(O)cc12	n	n	56	n
COc1ccc(OC)c(/C=C/C(=O)OCC(=O)NCc2cccs2)c1	n	52	n	n
SMILES	NadD inh	Neddylation inh	GC-A act	NPR2 activator
COc1ccc(COc2cc(-c3cccc(OC)c3)nc3ccc(NC(=O)c4cccnc4)cc23)cc1	n	n	52	57
Cc1cc(/C=N/NC(=O)Cn2c3ccccc3c(=O)c3ccccc32)c(C)n1-c1ccc(Cl)cc1	49	x	n	n
COc1ccc(C(=O)CSc2nnc(-c3n[nH]c4c3CCC4)n2N)cc1OC	x	x	n	44
Cc1ccccc1S(=O)(=O)N(C)C[C@@H]1OCc2cn(nn2)CCCC(=O)N([C@@H](C)CO)C[C@H]1C	x	x	n	n
c1cc(-c2nnc3n2N=C(c2ccc4c(c2)OCO4)CS3)ccn1	x	x	n	n
OC[C@@H]1CN(Cc2ccc(Cl)cc2)C[C@H](n2cnc3c(Nc4ccccc4)ncnc32)O1	n	47.3	n	n
CCCOc1ccc(-c2nc(C#N)c(N3CCN(C)CC3)o2)cc1	n	46.0	n	n
CCOC(=O)c1cccc(NC(=O)CN(C)S(=O)(=O)c2cc(OC)ccc2OC)c1	x	x	n	n
Cc1ccc(C(=O)NCC(c2ccc(F)cc2)N2CCOCC2)cc1 (configuration not stated)	n	n	n	n

High-throughput results deposited in PubChem BioAssay by Sanford-Burnham Center for Chemical Genomics.
